Each structure is given as a SMILES string. “And” between values parts separate entries of the source, which are not always exact repeats. Equal entries are not always repeated. Screen size: about 650,000 compounds; about 6,800 (1%) were called active. Rule as the data show it: active = activation above about 4.9%; inactive = the rest. The sample as a whole holds a higher share of actives than the screen did. Some compounds were tested as several samples or in several runs, with calls that do not always agree.

Chain of G-protein coupled receptor 151 (Homo sapiens) (Q8TDV0 whole entry, looked up): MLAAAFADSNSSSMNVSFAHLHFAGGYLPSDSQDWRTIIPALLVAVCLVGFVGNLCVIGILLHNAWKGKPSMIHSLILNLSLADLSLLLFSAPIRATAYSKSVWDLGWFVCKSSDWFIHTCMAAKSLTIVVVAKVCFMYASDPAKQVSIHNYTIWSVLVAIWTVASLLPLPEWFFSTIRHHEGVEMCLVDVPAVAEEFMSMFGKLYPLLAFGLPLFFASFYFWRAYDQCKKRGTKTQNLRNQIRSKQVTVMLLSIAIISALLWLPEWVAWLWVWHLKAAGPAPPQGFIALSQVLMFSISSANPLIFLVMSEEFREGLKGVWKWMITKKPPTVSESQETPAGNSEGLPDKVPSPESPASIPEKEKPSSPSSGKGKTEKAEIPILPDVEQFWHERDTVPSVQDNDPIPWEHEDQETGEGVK

The assay has as its target G-protein coupled receptor 151 (Homo sapiens) (UniProt Q8TDV0). The experiment in a line: activates the human receptor GPR151, primary screen, cell-based, PathHunter beta-arrestin, luminescence (AID 1508602).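 Also: 0% = median of compound wells and 100% = cells with positive control.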 As to conditions: PathHunter beta-arrestin GPR151 cells, at 11.2 µM, stronger effect = higher value.
In the case of `C=CCc1ccccc1OCCN1CCNCC1`, the activation was 5.95% (active).

As to `C=CCN(c1ccc(C(=O)Nc2ccc(OCc3ccccc3)cc2)cc1)S(C)(=O)=O`, the activation is 5% (active).

As for `COc1ccc(CCn2c(-c3ccc(S(=O)(=O)N4CCOCC4)cc3)csc2=Nc2cccc(C(F)(F)F)c2)cc1OC`, the activation was 0.281% (inactive).

As to `CCOc1nn(CC)cc1-c1nnc(SCC(=O)NC)n1C`, the activation was 1.61% (inactive).

As to `COc1ccc(C2=NN(C(=O)c3cc(OC)c(OC)c(OC)c3)C(c3ccc(Cl)cc3)C2)cc1OC` (configuration not stated), the activation is 7.04% (active).

In the case of `COC(=O)CN1C=C(C(=O)OC)C(c2ccc(OC)c(O)c2)C(C(=O)OC)=C1`, the activation was 6.57% (active).

In the case of `O=C(NNC(=O)C1CCCN(S(=O)(=O)c2cccc(Cl)c2)C1)C1CC1` (configuration not stated), the activation was 0.674% (inactive).

Consider `Cc1ccc(-c2cnn3ccc(NCc4cccnc4)nc23)cc1C`, for which the activation is -1.12% (inactive).

Consider `COc1ccc(Nc2ncc(-c3ccc(CO)cc3)n3ccnc23)cc1`, for which the activation was -0.0468% (inactive).

Regarding `COc1cc(-c2cc(-c3ccccc3)nc3sc(C(=O)O)c(N)c23)cc(OC)c1OC`, the activation was 0.0436% (inactive).

For `Nc1nc(NC(=O)/C=C/c2ccc(F)cc2)nn1-c1ccccc1`, the activation was 10.7% (active).

Consider `C=CCn1c2ccccc2c2nnc(SC(CC)C(=O)Nc3nc(C)c(C(=O)OCC)s3)nc21` (configuration not stated), for which the activation is -0.843% (inactive).

With `COC(=O)C1(C)NC(c2ccc(C)cc2)C2C(=O)N(c3ccc(C)cc3)C(=O)C21` (configuration not stated), the activation was -0.33% (inactive).

As for `CCOC(=O)c1cnc2c(C)c(Cl)ccc2c1Nc1cccc(C)c1`, the activation is 1.7% (inactive).

`O=C(Cn1nnc(-c2ccccc2)n1)N/N=C/c1c(O)ccc2ccccc12`: the activation was 1.41% (inactive).

As to `COCCNC(=O)c1cccc(-n2c(=S)[nH]c3cc(Cl)ccc3c2=O)c1`, the activation is 1.05% (inactive).

Turning to `O=C(CNC(=O)c1ccc(NC2CC2)c([N+](=O)[O-])c1)Nc1ccc(F)c(F)c1F`, the activation was 0.807% (inactive).

For the compound `CC(=O)NCc1nnc2n1CCN(Cc1ccc(-c3ccccc3)cc1)CC2`, the activation was -0.371% (inactive).

On to `COc1ccc(OC)c(S(=O)(=O)Oc2ccc(Cl)c3cccnc23)c1`, for which the activation was 12.1% (active).

For `CC(=O)COC(=O)CNC(=O)c1ccc(Cl)cc1`, the activation was -1.71% (inactive).

Regarding `CC(CO)(CO)NC(=S)NC(=O)c1ccccc1`, the activation is -2.1% (inactive).

Consider `CN(C)c1cc(Oc2ccc(=O)[nH]n2)nc(N(C)C)n1`, for which the activation is 0.738% (inactive).

For the compound `C/C(=N\Nc1nc2c(c(=O)[nH]c(=O)n2C)n1CC(C)O)c1ccc(O)cc1` (configuration not stated), the activation was -2.73% (inactive).

For the compound `CCCC1CCC(c2ccc(-c3ccc(CC)cn3)cc2F)CC1` (configuration not stated), the activation was 3.24% (inactive).

Take `COCCN1C(=O)CC(CC(=O)NCc2nc3ccccc3[nH]2)(c2ccccc2C)C1=O` (configuration not stated): the activation is 6.75% (active).

With `COc1cccc(CNC(=O)Cn2c(=O)oc3ccccc32)c1`, the activation was -1.36% (inactive).

In the case of `CCCCCCOC(=O)c1cc(C(=O)OCCCCCC)c(C)nc1C`, the activation was 6.55% (active).

As for `CCC(CC)C(=O)Nc1cccc(C(=O)N2CCCC2)c1`, the activation was 5.74% (active).

In the case of `COC(=O)c1c(NC(=O)Nc2ccc(Cl)c(Cl)c2)sc2c1CCCC2`, the activation was 8.57% (active).

As for `COc1cc(NC(=O)c2cccc(Br)c2)ccc1NC(=O)c1ccco1`, the activation is 0.388% (inactive).

Take `CCOc1ccc(/C=C2N=C(/C=C\c3cccc([N+](=O)[O-])c3)OC/2=O)cc1`: the activation is -1.22% (inactive).

For the compound `CCOC(=O)C1=CN(Cc2ccc(Cl)cc2)C=C(C(=O)OCC)C1c1cc(Br)c(O)c(OC)c1`, the activation was 3.19% (inactive).

For `CCCc1cc(=O)[nH]c(Nc2cccc(O)c2)n1`, the activation is 0.777% (inactive).

As to `COC(=O)C1=CN(Cc2ccc(F)cc2)C=C(C(=O)OC)C1c1ccc(OC)c(OC)c1`, the activation is -0.344% (inactive).

Turning to `COC(=O)c1cccc(-n2c3nc(=O)[nH]c(=O)c-3cc3ccccc32)c1`, the activation was -0.76% (inactive).

In the case of `CC(=O)Nc1ccc2c(c1)CN(Cc1ccccc1)CO2`, the activation is 1.47% (inactive).

Take `NC(=S)N/N=C/c1ccc([N+](=O)[O-])cc1`: the activation is -0.328% (inactive) and 5.02% (active).

As to `C#CCN1C(=O)S/C(=C/c2cc(Cl)c(O)c(OC)c2)C1=O`, the activation is 2.53% (inactive).

Regarding `Cc1ccc2c(CC(=O)N3CCc4ccccc4C3)cc(=O)oc2c1`, the activation is -1.02% (inactive).

With `COC(=O)CN(C)C(=O)CC1C(=O)NCCN1Cc1ccc(OC)c(OC)c1` (configuration not stated), the activation is -0.568% (inactive).

Consider `O=C(O)c1c(CNC2CCCCC2)c2ccccc2n1Cc1ccc(Cl)cc1`, for which the activation is -0.235% (inactive).

`COc1ccccc1NC(=O)C1CC12CCN(Cc1cccc(OCCO)c1)CC2` (configuration not stated): the activation was -0.488% (inactive).

As for `Cc1ccccc1C(=O)NNC(=O)c1ccccc1F`, the activation was -3.61% (inactive).

In the case of `NS(=O)(=O)c1cccc(S(=O)(=O)c2ccc(Br)cc2)c1`, the activation is 1.39% (inactive).

With `CNC(=O)C(NC(=O)c1ccc([N+](=O)[O-])cc1)C12CC3CC(CC(C3)C1)C2` (configuration not stated), the activation was 0.352% (inactive).

With `COC(=O)CN1C(=O)c2cccnc2Oc2ccc(C)cc21`, the activation was -1.68% (inactive).

For `Cc1ccc(N2C(=O)CC(NCCc3ccccc3F)C2=O)cc1` (configuration not stated), the activation is 0.306% (inactive).

Take `CC(=O)Nc1nc2c(s1)-c1cccc3cccc-2c13`: the activation was -0.686% (inactive).

Take `COc1cc(OC)cc(-c2nc(-c3ccccc3)c(-c3cccs3)[nH]2)c1`: the activation is 0.0508% (inactive).

For `O=C(N1CCCCCC1)C12CC3CC(CC(C3)C1)C2`, the activation is 0.202% (inactive).

On to `Cc1ccc(CN(C)Cc2nc3sc4c(c3c(=O)[nH]2)CCC4)o1`, for which the activation is 0.643% (inactive).

Regarding `CC(O)Cn1c(N(C)C)nc2c1c(=O)[nH]c(=O)n2C` (configuration not stated), the activation was -0.989% (inactive).

For `COc1ccc(-n2c(SCC(=O)c3ccccc3)nc3sc4c(c3c2=O)CCCC4)cc1`, the activation was -0.298% (inactive).

Take `CCCCC(CCCC)=N/N=C1\NC(=O)C(CC(=O)O)S1` (configuration not stated): the activation was -1.58% (inactive).

In the case of `O=C(/C=C/c1ccccc1Cl)Nc1ccc(I)cc1`, the activation is 1.42% (inactive).

For the compound `COc1ccc(C(=O)N/N=C/c2ccc(O)c3ncccc23)cc1`, the activation was -2.28% (inactive).

On to `COc1ccc(C(=O)N2CCCN(c3nc4cc(C)c(C)cc4cc3C#N)CC2)cc1OC`, for which the activation was 2.69% (inactive).

For `COCCNC(=O)c1cc2c(=O)n3ccccc3nc2n(CCc2ccccc2)c1=N`, the activation is 4.99% (active).

Turning to `O=C(CCn1nnc2ccccc21)N/N=C/c1ccc2ccccc2c1`, the activation is -0.0304% (inactive).

Take `COc1ccc(/C=C/C(=O)NCCSc2ccccn2)cc1`: the activation was -0.668% (inactive).

`O=C(CSc1ccc(F)cc1)Nc1nccs1`: the activation is -0.169% (inactive).

In the case of `CC1=C(C(=O)OCCc2ccccc2)C(c2ccc(Br)cc2)NC(=O)N1` (configuration not stated), the activation is -1.85% (inactive).

The values are drawn from PubChem BioAssay AID1508602 (The Scripps Research Institute Molecular Screening Center, 2020).
